Assay outcomes: PubChem, The Scripps Research Institute Molecular Screening Center
Sampled rows, rich in hits. Any-hit rate of the full collection: about 5.7%.
hcDAF-12 act – activates DAF-12 receptor from parasite H. contortus; HEK293 hcDAF-12 lit1-tk-luc reporter, luminescence; 0% DMSO, 100% Δ7-dafachronic acid; AID 652067; 1.4% of 370,000 active; activation, % at 6.8 µM;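 active = activation above the mean of all tested compounds plus 3 SD, cut at about 5.5% in these data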;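 also: 100% = response to 3 µM Δ7-dafachronic acid high control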
hgDAF-12 ag – agonists of H. glycines DAF-12 nuclear receptor; HEK293 GAL4-hgDAF12 UAS-luciferase reporter, agonist luminescence; normalized to butyrate control; activation, % at 6.8 µM; 1.8% of 370,000 active;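 active = activation above a cutoff set at the mean of all screened compounds plus 3 SD, cut at about 10% in these data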;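 also: 0% = DMSO wells and 100% = sodium butyrate wells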
ssDAF12 agonist – S. stercoralis DAF-12 activation, primary screen | activation, % at 6.8 µM | HEK293 ssDAF-12/GRIP1 lit1-tk-luc reporter, luminescence; % of 3 µM dafachronic acid response | AID 652126 | 1% of 370,000 active;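 active = activation above the mean over all tested compounds plus 3 SD, cut at about 0.9% in these data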;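 also: 0% = DMSO-only wells and 100% = 3 µM delta7-dafachronic acid wells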
DAX1 inh-1 – inhibitors of human orphan nuclear receptor DAX1 (NR0B1); 0.99% of 340,000 active; HEK293 Gal4-DAX1 luciferase reporter, luminescence; inhibition, % at 6.75 µM; P51843;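 active = inhibition above the mean over all tested compounds plus 3 SD, cut at about 4.2% in these data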;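 also: 0% = DAX1-transfected cells with DMSO and 100% = empty-vector control cells with DMSO; inhibition shows as a rise in luminescence from relieved DAX1 repression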
DAX1 inh-2 – blocks DAX1 repression of SF-1 activated StAR promoter | AID 652010 | HEK293T StAR-luciferase reporter, SF-1/DAX-1 repression relief | inhibition, % at 6.8 µM | 1.1% of 370,000 active;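 active = inhibition above the mean over all tested compounds plus 3 SD, cut at about 3.6% in these data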;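 also: 0% = DAX-1 cells with DMSO and 100% = cells lacking DAX-1 with DMSO; higher inhibition means more luminescence from relief of DAX-1 repression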
AHR act – activates the human aryl hydrocarbon receptor; P35869; AHR-responsive luciferase reporter cells, luminescence; activation, % at 5 µM; 2.5% of 320,000 active; AID 2796; in the data active = activation above about 47%;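 also: 0% = vehicle wells and 100% = reference agonist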
AHR act confirm – confirmation of human aryl hydrocarbon receptor activators. shares compounds with AHR act. human cells, AHR-responsive luciferase reporter, luminescence. activation, % at 9 µM. 87% of 2,300 active. AID 2845; in the data active = activation above about 49%;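 also: HepG2 hepatoma cells carrying a DRE-driven firefly luciferase reporter; 0% = vehicle wells and 100% = reference agonist wells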
PXR counter – activates human PXR in AHR activator counter-screen. shares compounds with AHR act. cell-based PXR reporter, luciferase luminescence. activation, % at 11.6 µM. 88% of 2,300 active. AID 434939; in the data active = activation above about 11%;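 also: human hepatoma DPX-2 cells expressing full-length human PXR; 0% = DMSO and 100% = reference agonist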
Target sequence (O75469 whole entry, looked up): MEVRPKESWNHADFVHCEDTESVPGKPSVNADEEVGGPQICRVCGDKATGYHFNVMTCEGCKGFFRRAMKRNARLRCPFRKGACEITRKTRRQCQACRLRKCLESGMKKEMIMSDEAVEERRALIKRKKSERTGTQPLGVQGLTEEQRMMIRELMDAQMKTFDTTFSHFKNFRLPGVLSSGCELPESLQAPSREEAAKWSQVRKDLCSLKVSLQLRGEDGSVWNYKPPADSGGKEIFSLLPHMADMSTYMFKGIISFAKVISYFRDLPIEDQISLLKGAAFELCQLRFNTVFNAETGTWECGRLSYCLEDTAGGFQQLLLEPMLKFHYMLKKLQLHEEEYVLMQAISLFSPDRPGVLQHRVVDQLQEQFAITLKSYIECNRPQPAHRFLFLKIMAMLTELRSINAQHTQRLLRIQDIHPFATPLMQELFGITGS
Starred values were filed as active, the others as inactive.

Results for CC(C)(C)OC(=O)N1CCC(C(=O)Nc2cccc(C(=O)N3CCCC3)c2)CC1 ?
hcDAF-12 act: 0; hgDAF-12 ag: -2; ssDAF12 agonist: -2; DAX1 inh-1: 0; DAX1 inh-2: 0

Results for O=C(Nc1nc(-c2ccco2)c(-c2ccco2)s1)C1CCC1 ?
hcDAF-12 act: 2; hgDAF-12 ag: 0; ssDAF12 agonist: 0; DAX1 inh-1: -1; DAX1 inh-2: -1; AHR act: 106*; AHR act confirm: 91*; PXR counter: 25*

Results for Cc1[nH]c2ccccc2c1C(=O)CNc1nccs1 ?
hcDAF-12 act: 2; hgDAF-12 ag: 6; ssDAF12 agonist: -1; DAX1 inh-1: 1; DAX1 inh-2: 0; AHR act: 83*; AHR act confirm: 34; PXR counter: 26*

What do the screens show for `CCc1nnc(NC(=O)CSc2nnc(C(C)NC(=O)c3ccccc3)n2C)s1` (centres undefined)?
hcDAF-12 act: 1; hgDAF-12 ag: -1; ssDAF12 agonist: -1; DAX1 inh-1: 0; DAX1 inh-2: 0; AHR act: 1

Results for C=CCc1cc(C)ccc1OCCn1ccnc1 ?
hcDAF-12 act: 0; hgDAF-12 ag: 2; ssDAF12 agonist: -1; DAX1 inh-1: 0; DAX1 inh-2: 0; AHR act: 23

How did CCn1c(SCC(=O)N/N=C/c2cccs2)nc2ccccc21 do in these assays?
hcDAF-12 act: -1; hgDAF-12 ag: -1; ssDAF12 agonist: -2; DAX1 inh-1: -1; DAX1 inh-2: -1; AHR act: 43

Results for COc1cc2ccccc2cc1C(=O)N/N=C/c1ccc2c(c1)OCO2 ?
hcDAF-12 act: -2; hgDAF-12 ag: 2; ssDAF12 agonist: -1; DAX1 inh-1: 0; DAX1 inh-2: -2

Results for O=C(CN1CCOCC1)Nc1nc2ccc([N+](=O)[O-])cc2s1 ?
hcDAF-12 act: 1; hgDAF-12 ag: 2; ssDAF12 agonist: -1; DAX1 inh-1: -1; DAX1 inh-2: -1; AHR act: 133*; AHR act confirm: 91*

What do the screens show for `Cn1c(NC(=O)c2cccc(C(F)(F)F)c2)cc(=O)n(C)c1=O`?
hcDAF-12 act: -1; hgDAF-12 ag: 1; ssDAF12 agonist: 0; DAX1 inh-1: 0; DAX1 inh-2: 0; AHR act: 136*; AHR act confirm: 120*; PXR counter: 16*

Results for COc1ccc(NC(=O)c2cccc3c(Br)cccc23)cc1 ?
hcDAF-12 act: 1; hgDAF-12 ag: 2; ssDAF12 agonist: 0; DAX1 inh-1: -2; DAX1 inh-2: 0; AHR act: 93*; AHR act confirm: 121*

How did CC1(C)CC(=O)C2=C(C1)NC(=O)NC2c1ccc(Cl)cc1 (centres undefined) do in these assays?
hcDAF-12 act: 0; hgDAF-12 ag: 2; ssDAF12 agonist: -1; DAX1 inh-1: -1; DAX1 inh-2: 0; AHR act: -2

What do the screens show for `Cc1cccc(/N=C/c2c(C)[nH]n(-c3ccccc3)c2=O)n1`?
hcDAF-12 act: 2; hgDAF-12 ag: -4; ssDAF12 agonist: -1; DAX1 inh-1: 4; DAX1 inh-2: 1; AHR act: 10

How did COc1ccccc1NC(=O)c1oc2ccccc2c1NC(=O)c1cc(OC)c(OC)c(OC)c1 do in these assays?
hcDAF-12 act: -1; hgDAF-12 ag: -1; ssDAF12 agonist: -1; DAX1 inh-1: -1; DAX1 inh-2: 0; AHR act: 21

How did Cc1ccc([N+](=O)[O-])cc1N=Cc1ccc(Br)s1 do in these assays?
hcDAF-12 act: 2; hgDAF-12 ag: -2; ssDAF12 agonist: -1; DAX1 inh-1: 0; DAX1 inh-2: 0; AHR act: 6

How did COc1ccc(-c2noc(CCC(=O)N3CCN(c4cccc(OC)c4)CC3)n2)cc1 do in these assays?
hcDAF-12 act: -3; hgDAF-12 ag: 0; ssDAF12 agonist: -1; DAX1 inh-1: -2; DAX1 inh-2: -2

How did Fc1ccc(-[n+]2nc(Nc3ccccc3)sc2-c2cccc(Cl)c2Cl)cc1 do in these assays?
hcDAF-12 act: -2; hgDAF-12 ag: 0; ssDAF12 agonist: -1; DAX1 inh-1: 0; DAX1 inh-2: 0; AHR act: 113*; AHR act confirm: 11; PXR counter: 92*

What do the screens show for `C=CCCC(=O)Nc1nc(C)c(-c2csc(Nc3ccccc3OC)n2)s1`?
hcDAF-12 act: 0; hgDAF-12 ag: 4; ssDAF12 agonist: -2; DAX1 inh-1: 0; DAX1 inh-2: -2; AHR act: 101*; AHR act confirm: 65*; PXR counter: 31*

Results for CN1CCN(CC(O)COc2ccc(S(=O)(=O)N3CCOCC3)cc2)CC1 (centres undefined) ?
hcDAF-12 act: 1; hgDAF-12 ag: -2; ssDAF12 agonist: -1; DAX1 inh-1: 1; DAX1 inh-2: -1; AHR act: 0

What do the screens show for `CCc1nc2ccccc2c(C(=O)OCc2nc3ccccc3c(=O)[nH]2)c1C`?
hcDAF-12 act: 0; hgDAF-12 ag: 0; ssDAF12 agonist: -1; DAX1 inh-1: 0; DAX1 inh-2: -1; AHR act: 118*; AHR act confirm: 86*; PXR counter: 54*

What do the screens show for `COc1ccc(-c2cc(C(=O)Nc3ccc(OC)c(OC)c3)no2)cc1`?
hcDAF-12 act: -1; hgDAF-12 ag: 1; ssDAF12 agonist: -2; DAX1 inh-1: -1; DAX1 inh-2: 1; AHR act: 1

How did Cc1nn(C)cc1CNC(=O)c1cccc(Br)c1 do in these assays?
hcDAF-12 act: 0; hgDAF-12 ag: -1; ssDAF12 agonist: -1; DAX1 inh-1: 0; DAX1 inh-2: 0; AHR act: 16

How did COc1cc(-c2csc(NC3CCCCC3)n2)cc(OC)c1OC do in these assays?
hcDAF-12 act: 0; hgDAF-12 ag: 2; ssDAF12 agonist: -1; DAX1 inh-1: 3; DAX1 inh-2: 0; AHR act: 81*; AHR act confirm: 50*; PXR counter: 37*

How did CCOc1cc2nc(-c3ccc(OC)c(OC)c3)nc(N3CC(C)OC(C)C3)c2cc1OC (centres undefined) do in these assays?
AHR act: 83*; AHR act confirm: 96*; PXR counter: 16*

How did COc1cc(Cl)ccc1OCc1cc(C(=O)NC(C)Cc2cccnc2)no1 (centres undefined) do in these assays?
hcDAF-12 act: 0; hgDAF-12 ag: 3; ssDAF12 agonist: -1; DAX1 inh-1: 1; DAX1 inh-2: 1; AHR act: 42
